The full list was thinned out, with hits kept by preference.
GBA enhancer: increases beta-glucosidase activity in Gaucher fibroblasts | L444P Gaucher fibroblasts, 4-MU-glucoside fluorescence, 3 days | activation, % at 10 µM | 0.44% of 30,000 active | AID 784; in the data active = activation above about 65%
Target sequence (P04062 whole entry L483P): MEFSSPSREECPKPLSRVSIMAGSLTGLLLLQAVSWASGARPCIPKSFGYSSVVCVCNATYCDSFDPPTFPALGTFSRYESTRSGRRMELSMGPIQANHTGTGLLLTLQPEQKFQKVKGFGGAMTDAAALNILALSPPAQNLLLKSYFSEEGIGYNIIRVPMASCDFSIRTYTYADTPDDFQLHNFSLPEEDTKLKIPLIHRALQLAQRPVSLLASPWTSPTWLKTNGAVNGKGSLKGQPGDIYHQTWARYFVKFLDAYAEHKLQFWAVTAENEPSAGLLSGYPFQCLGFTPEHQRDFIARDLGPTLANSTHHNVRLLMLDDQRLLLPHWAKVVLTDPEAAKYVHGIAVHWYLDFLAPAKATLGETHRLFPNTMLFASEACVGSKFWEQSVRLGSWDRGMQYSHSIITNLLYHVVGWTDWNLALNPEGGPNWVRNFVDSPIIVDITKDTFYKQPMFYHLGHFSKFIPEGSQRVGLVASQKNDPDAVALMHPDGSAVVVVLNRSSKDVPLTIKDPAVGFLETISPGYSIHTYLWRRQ
Large screens that a line does not name were inactive.

CCn1c(SCC(=O)N2CCN(c3ccccc3)CC2)nnc1-c1cc2cc(Cl)ccc2o1	GBA enhancer 90
O=C(c1ccco1)N1CCN(C(=O)C2CCN(S(=O)(=O)Cc3ccccc3)CC2)CC1	none
Cc1ccc2c3c(c(SCC(=O)Nc4nonc4C)nc2c1)CCCC3	none
c1ccc(-n2cnnc2SCc2nc3ccccc3s2)cc1	none
CCOC(=O)N1CCC2(CC1)C(C#N)=C(N)Oc1c2c(C)nn1-c1cccc(Cl)c1	GBA enhancer 74
CCOc1ccc(-c2nc(-c3ccc(OC)cc3)no2)cc1OCC	none
CCC1C(=O)N=C(SCC(=O)Nc2cccc3ccccc23)NC1=O (centres undefined)	none
CC1CCC(C(=O)NC(C(=O)NCCCN2CCOCC2)C(C)C)CC1 (centres undefined)	GBA enhancer 68
O=C(Cn1c(=O)n(-c2ccccc2)c(=O)n1CC(=O)N1CCCCC1)N1CCCCC1	none
CCOC(=O)c1sc(NS(=O)(=O)c2ccc(NC(C)=O)cc2)nc1C	none
Cc1nnc(NC(=O)CCC(=O)NCc2ccco2)s1	none
COCCn1c(=N)c(C(=O)NCCc2ccc(OC)cc2)cc2c(=O)n3cccc(C)c3nc21	none
O=C(Nc1ccccc1)c1ccc(S(=O)(=O)N2CCCC2)cc1	none
CCn1c(CC(=O)Nc2ccc(C)cc2)nnc1SCC(=O)N1CCN(c2ccccc2)CC1	none
Cn1c(Cc2ccccc2)nnc1SCC(=O)NC1CCCCC1	none
O=C(c1cccnc1)N1CCN(C(=O)c2ccccc2F)CC1	none
Cc1cc(=O)[nH]c(SCC(=O)Nc2nc3c(s2)CCCC3)n1	none
COC(=O)c1sc(NC(=O)CSc2nnnn2-c2ccc(C)cc2C)nc1C	none
O=S(=O)(NCCc1csc(-c2ccccc2)n1)c1ccc2c(c1)OCCO2	none
CCOc1ccc(CSC(CC(=O)O)C(=O)O)cc1 (centres undefined)	none
O=C(CCCCCNS(=O)(=O)c1ccc(Br)cc1)NCCN1CCOCC1	none
Cc1nc(CNS(=O)(=O)c2ccc3c(c2)OCCO3)cs1	none
O=C(Nc1cc(C(F)(F)F)ccc1N1CCOCC1)c1cncc(Br)c1	none
CC(OC(=O)c1nsc(Cl)c1Cl)C(=O)NCc1cccs1 (centres undefined)	GBA enhancer 79
CCCCN(CC)S(=O)(=O)c1ccc(C(=O)Nc2nnc(CSC)o2)cc1	GBA enhancer 81
CC(=O)N1CCc2cc(Br)cc(S(=O)(=O)NCCCN3CCC(C)CC3)c21	none
CCOCCCn1c(=N)c(C(=O)NCCN2CCOCC2)cc2c(=O)n3cccc(C)c3nc21	GBA enhancer 75
CCOC(=O)c1ccc(NC(=O)CSC2=NC(=O)C(CC)C(=O)N2)cc1 (centres undefined)	GBA enhancer 145
O=C(CN1C(=O)CCS(=O)(=O)c2ccccc21)Nc1cccc(F)c1	none
COCc1cc(C)nc(N2CCN(c3ccccc3)CC2)c1C#N	none
C=CCn1c(-c2cc(OC)c(OC)c(OC)c2)n[nH]c1=S	none
COCCn1nnnc1SCC(=O)c1ccc(F)cc1	none
COc1ccc(C(CC(=O)O)NC(=O)c2cccs2)cc1 (centres undefined)	none
COc1ccccc1C(c1nnnn1C(C)(C)C)N1CCN(Cc2ccncc2)CC1 (centres undefined)	none
CC(OC(=O)c1cccs1)C(=O)NCc1cccs1 (centres undefined)	none
CCN1CCN(CCCNC(=O)C(NC(=O)C2CCC(C)CC2)C(C)C)CC1 (centres undefined)	none
Cc1ccc(C)c2[nH]c(=O)c(CCNC(=O)C(C)(C)C)cc12	none
CCOc1cc(S(=O)(=O)NC2CCCCCC2)ccc1F	none
O=C(O)CN1CCN(Cc2ccc(F)cc2Cl)C1=O	none
CCOC(=O)Nc1oc2ccccc2c(=O)c1CN1CCOCC1	none
Cc1ccccc1CS(=O)(=O)Cc1ccc(C(=O)NCc2ccco2)o1	GBA enhancer 171
O=C(NCCN1CCOCC1)C1CCC(=O)N1C1CCCCC1 (centres undefined)	none
COC(=O)C(C)Sc1nc2c(c(=O)[nH]c(=O)n2C)n1CCC(C)C (centres undefined)	none
CS(=O)(=O)N(CC(=O)NCc1ccccn1)Cc1ccc(Cl)cc1	none
COC(=O)c1cn(C(=O)c2ccc(Br)o2)c2ccccc12	none
CC(C)n1c(=S)[nH]c2c1c(=O)[nH]c(=O)n2C	GBA enhancer 136
CCC(Sc1nc(C)cc(=O)[nH]1)C(=O)Nc1nc2c(s1)CCCC2 (centres undefined)	GBA enhancer 81
CC1(C)CC(=O)C2=C(C1)OC(N)=C(C#N)C21CCN(Cc2ccccc2)CC1	none
COC(=O)c1sccc1NC(=O)c1ccco1	none
CCOC(=O)N1CCC(Nc2nc3ccccc3nc2NS(=O)(=O)c2ccc(Cl)cc2)CC1	none
COC(=O)Nc1nc2c(C)cccc2s1	none
Cc1csc(SCC(=O)c2ccc(S(=O)(=O)N3CCOCC3)cc2)n1	none
COC(=O)C1=C(N)N(c2ccc(F)cc2)C2=C(C(=O)CCC2)C1c1ccc2c(c1)OCO2 (centres undefined)	none
CCOc1ccc2[nH]c(=O)c(CN(Cc3ccccc3)C(=O)N3CCCC3)cc2c1	none
COc1ccc(OC)c(CCNC(=O)CS(=O)(=O)Cc2nc(-c3ccccc3C)oc2C)c1	none
CCCCn1c(-c2ccccc2)nc2c(=O)n(C)c(=O)[nH]c21	none
CCOC(=O)C1CCCn2c1nc1sc3c(c1c2=O)CCCC3 (centres undefined)	none
Cc1nonc1NC(=O)OCCN1CCOC1=O	GBA enhancer 88
CC(C)n1nnnc1SCC(=O)Nc1ccccc1N1CCOCC1	none
CC1CCN(CCCNC(=O)Cc2c(C(=O)O)n(C)c3ccccc23)CC1	none
CCOc1cc(-c2noc(-c3ccncc3)n2)cc(Br)c1OC	none
Cc1ccc(C)c(NC(=O)C2CC(O)CN2C(=O)OC(C)(C)C)c1 (centres undefined)	GBA enhancer 72
Cc1cc2cc(CN(CC3CCCO3)C(=O)c3cnccn3)c(=O)[nH]c2cc1C (centres undefined)	none
CCN1CCCC1CNC(=O)C(NC(=O)C1CCC(C)CC1)C(C)C (centres undefined)	none
Cc1noc(/C=C/N(C)C)c1S(=O)(=O)N1CCCC(C(=O)NCc2ccccc2Cl)C1 (centres undefined)	none
Cn1c(Cc2ccccc2)nnc1SCC(=O)Nc1ccccc1N1CCOCC1	GBA enhancer 96
CCOC(=O)C1(Cc2ccc(O)cc2)NC(c2ccco2)C2C(=O)N(c3ccccc3F)C(=O)C21 (centres undefined)	none
CCCCN(CCCC)S(=O)(=O)c1ccc(C(=O)Nc2nnc(CSC)o2)cc1	none
COCc1cc(C)nc(NC2CCCCC2)c1C#N	GBA enhancer 101
O=C(Nc1ccc(CN2CCOCC2)cc1)c1ccc(-c2ccc(Br)cc2)o1	none
CCOC(=O)CNC(=O)c1ccccc1Br	none
COCCNC(=O)C(C)OC(=O)c1nsc(Cl)c1Cl (centres undefined)	none
c1ccc(Cn2c(SCc3nc4ccccc4s3)nnc2-c2ccco2)cc1	GBA enhancer 127
O=C(O)COc1ccc(-c2nnn(CC(=O)O)n2)cc1	none
Cc1ccc(C)c(NC(=O)C2CC=CCC2C(=O)O)c1 (centres undefined)	none
COc1ccccc1N1CCN(C(c2ccc(Cl)cc2)c2nnnn2C(C)(C)C)CC1 (centres undefined)	none
C/C=C/CSc1nc2c(c(=O)[nH]c(=O)n2C)n1C(C)C	none
Cc1cccc2sc(NC(=O)CN(C)S(=O)(=O)c3cccs3)nc12	GBA enhancer 76
CN=c1scc(C)n1/N=C/c1ccc2c(c1)OCO2	none
CCOC(=O)c1sc(=S)n(-c2cc(OC)ccc2OC)c1N	none
O=C(Nc1nnc(C2CC2)s1)c1cc(-c2ccccc2)nn1-c1ccccc1	none
COc1ccc(NC(=O)CN(C)S(=O)(=O)c2cccs2)cc1	none

Assay outcomes as filed in PubChem.
